{"source": "PubChem BioAssay (EPA / NIEHS)", "note": "Values joined by “and” are separate entries in the source; they are usually repeats but may differ in a detail not shown here. Equal values may be shown once. Active and inactive are the calls of the source. How the source made its calls: active means hit-call score of the fitted dose curve at least 0.9, where 1 is the maximum; inactive means score below 0.9.", "data": [{"test": "BSK_LPS_PGE2: BioMAP Diversity Plus: LPS Assay for Prostaglandin E2 (PGE2) Biomarker Activity (AID 2283082)", "conditions": "primary human HUVEC with PBMC; actives raise or lower the signal", "description": "BSK_LPS is a cell-based, multiplexed-readout assay that uses umbilical vein endothelium and peripheral blood mononuclear cells, a human vascular primary cell co-culture, with measurements taken at 24 hours after chemical dosing in a 96-well plate.BSK_LPS_PGE2 is an assay component measured in the BSK_LPS assay. It measures PGE2 antibody related to regulation of gene expression using ELISA technology.Data from the assay component BSK_LPS_PGE2 was analyzed into 1 assay endpoint. This assay endpoint, BSK_LPS_PGE2, was analyzed with bidirectional fitting relative to DMSO as the negative control and baseline of activity. Using a type of binding reporter, gain or loss-of-signal activity can be used to understand changes in the signaling as they relate to the gene PTGER2. Furthermore, this assay endpoint can be referred to as a primary readout, because this assay has produced multiple assay endpoints where this one serves a signaling function. To generalize the intended target to other relatable targets, this assay endpoint is annotated to the gpcr intended target family, where the subfamily is rhodopsin-like receptor.\nThe levels of cell surface (or secreted, indicated by the prefix \"s\") biomarker endpoints were measured by ELISA. Overt cytotoxicity to cells in confluent adherent cultures (all systems other than the BT system) was assessed by measuring total protein levels using sulforhodamine B (SRB) staining in parallel cultures at the time of biomarker measurements, indicated as SRB endpoints. For proliferation assays for adherent cell types, individual cell types are cultured at sub-confluence and relative cell numbers quantified by SRB staining at time points optimized for each system (48 h: 3C and CASM3C systems; 72 h: BT and HDF3CGF systems; 96 h: SAg system). SRB was performed by staining cells with 0.1% SRB after fixation with 10% TCA and reading wells at 560 nm.Viability and proliferation of PBMC (T cells) was quantified by Alamar Blue reduction for the SAg and BT systems. For PBMC viability (referred to as PBMC Cytotoxicity within the assay endpoint names), cells were plated (75,000/well in a 96-well plate) and then chemical samples added for 1 h before addition of activators, SEB and TSST-1 (20 ng/mL final concentration each). Cells were incubated for 90 h. Then, Alamar Blue (20 uL/well) (Invitrogen, Cat DAL1100) was added for 6 h, and the plates were read with a fluorescence microplate reader at 546/580 nm (excitation/emission). For PBMC proliferation, cells were plated and activated as above but incubated for only 16 h prior to addition of Alamar Blue. Plates were read after 6 h.", "values": [{"smiles": "O=C=NC1CCC(CC2CCC(N=C=O)CC2)CC1", "note": "(stereo not given)", "outcome": "inactive"}, {"smiles": "CN(CCOc1ccc(CC2SC(=O)NC2=O)cc1)c1ccccn1", "note": "(stereo not given)", "AC50": "0.121 µM (active)"}, {"smiles": "Cc1ccc2n[nH]nc2c1", "outcome": "inactive"}, {"smiles": "O=C(O)C[C@H](O)C[C@H](O)/C=C/c1c(C2CC2)nc2ccccc2c1-c1ccc(F)cc1", "outcome": "inactive"}, {"smiles": "COc1cc(C=O)ccc1OC(=O)C(C)C", "outcome": "inactive"}, {"smiles": "CC1CCC(C(C)CS)CC1S", "note": "(stereo not given)", "outcome": "inactive"}, {"smiles": "C=C[Si](OCC)(OCC)OCC", "outcome": "inactive"}, {"smiles": "CCCCC/C=C/C=C/C=O", "AC50": "25.3 µM (active)"}, {"smiles": "COC(=O)c1ccc(C)cc1", "outcome": "inactive"}, {"smiles": "CCC(=O)OCc1ccccc1", "outcome": "inactive"}, {"smiles": "CC(C)c1ccc(C(C)C)cc1", "outcome": "inactive"}, {"smiles": "OC1OC[C@@H](O)[C@H](O)[C@H]1O", "note": "(stereo not given in full)", "outcome": "inactive"}, {"smiles": "CCc1c(C)cc(N)c(CC)c1N", "outcome": "inactive"}, {"smiles": "O=P(c1ccccc1)(c1ccccc1)c1ccccc1", "outcome": "inactive"}, {"smiles": "C#C[C@]1(O)CC[C@H]2[C@@H]3CCC4=Cc5oncc5C[C@]4(C)[C@H]3CC[C@@]21C", "AC50": "3.97 µM (active)"}, {"smiles": "CC(=O)O[C@]1(C(C)=O)CC[C@H]2[C@@H]3C[C@H](C)C4=CC(=O)CC[C@]4(C)[C@H]3CC[C@@]21C", "outcome": "inactive"}, {"smiles": "O=C(O)c1cn(C2CC2)c2cc(N3CCNCC3)c(F)cc2c1=O", "outcome": "inactive"}, {"smiles": "CCCCCCCCCC=O", "outcome": "inactive"}, {"smiles": "CC(C)Oc1ccccc1O", "outcome": "inactive"}, {"smiles": "O=[N+]([O-])c1cc(C(F)(F)F)ccc1Cl", "outcome": "inactive"}, {"smiles": "CCn1c2ccccc2c2cc(N)ccc21", "AC50": "5.42 µM (active)"}, {"smiles": "O=C1CCCCCCCCCCCCCCO1", "AC50": "3.97 µM (active)"}, {"smiles": "Cc1ccc(O)c(C(C)(C)C)c1", "outcome": "inactive"}, {"smiles": "CC1COc2ccccc2N1C(=O)C(Cl)Cl", "note": "(stereo not given)", "outcome": "inactive"}, {"smiles": "c1ccc2c(c1)c1cccc3ccc4cccc2c4c31", "outcome": "inactive"}, {"smiles": "OC[C@H]1O[C@H](O[C@]2(CCl)O[C@H](CCl)[C@@H](O)[C@@H]2O)[C@H](O)[C@@H](O)[C@H]1Cl", "outcome": "inactive"}, {"smiles": "Nc1cc([N+](=O)[O-])ccc1O", "AC50": "3.97 µM (active) and 6.28 µM (active)"}, {"smiles": "O=C(O)c1ccc([N+](=O)[O-])cc1", "outcome": "inactive"}, {"smiles": "C=CCOC(=O)CCC1CCCCC1", "outcome": "inactive"}, {"smiles": "N#Cc1ccc(CC(=NNC(=O)Nc2ccc(OC(F)(F)F)cc2)c2cccc(C(F)(F)F)c2)cc1", "AC50": "2.68 µM (active)"}, {"smiles": "CNC[C@H](O)c1cccc(O)c1", "AC50": "0.167 µM (active)"}, {"smiles": "NCCNCCN", "outcome": "inactive"}, {"smiles": "O=C(O)c1cn(-c2ccc(F)cc2)c2cc(N3CCNCC3)c(F)cc2c1=O", "outcome": "inactive"}, {"smiles": "CC(=O)[C@H]1CC[C@H]2[C@@H]3CC=C4C[C@@H](O)CC[C@]4(C)[C@H]3CC[C@]12C", "AC50": "3.97 µM (active)"}, {"smiles": "CC[Si](OC(C)=O)(OC(C)=O)OC(C)=O", "outcome": "inactive"}, {"smiles": "Nc1cc([N+](=O)[O-])ccc1Cl", "outcome": "inactive"}, {"smiles": "C[C@H]1C[C@@H]2[C@H]([C@@H](O)C[C@@]3(C)[C@H]2CC[C@]3(O)C(=O)CO)[C@@]2(C)C=CC(=O)C=C12", "outcome": "inactive"}, {"smiles": "CCCCCCCCCCCCCCCCCC(=O)OCC(CC)CCCC", "note": "(stereo not given)", "outcome": "inactive"}, {"smiles": "C=C(C)C(=O)O[C@H]1C[C@@H]2CC[C@@]1(C)C2(C)C", "outcome": "inactive"}, {"smiles": "CC(=O)/C=C/C1=C(C)CCCC1(C)C", "outcome": "inactive"}]}]}
